Assay results as given in PubChem BioAssay (Tox21).
Values joined by “and” are separate entries in the source; they are usually repeats but may differ in a detail not shown here. Identical values can stand only once. Records with an inconclusive call do not appear. A call without a number means that no potency is given here. More than one record can exist for a structure, and the calls need not agree. Active and inactive are the calls of the source. Unless noted, calls follow the shape of the full dose curve.

Key:
[1] = Nuclear factor erythroid 2-related factor 2/antioxidant responsive element (Nrf2/ARE) small molecule agonists: qHTS cell viability counter screen in human keratinocytes (AID 1919968; active = well fitted curve in the direction sought with a large enough effect in the repeat runs; an effect the other way counts as inactive or inconclusive; also: nearly all actives have a fitted effect of over 55% in size; also: potency is read from the fitted curve at half-maximal effect)
Outline: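 Cells of the KeratinoSens line were plated at 1,500 per well and left for 5 h before compound transfer from DMSO stocks. After a 23 h incubation (37 C, 5% CO2), CellTiter-Fluor was added. Signal was taken as fluorescence intensity 1 h later.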

[2] = molecular target: Gonadotropin-releasing hormone receptor (Homo sapiens) (UniProt P30968); experiment: Human gonadotropin-releasing hormone receptor (GnRHR) small molecule agonists, calcium flux assay in GnRHR-HEK293 cells (AID 1920063); also: nearly all actives have a fitted effect of over 35% in size
Outline: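 Compounds dissolved in DMSO are pin-transferred onto dye-loaded GnRHR-HEK293 cells, which were seeded 18 h before at 37 C/5% CO2. Calcium signal is read as fluorescence intensity at 1 s intervals for 3 min.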

[3] = G protein-coupled receptor (GPCR) small molecule agonists, calcium flux assay: HEK293 wild type cell line counter screen (AID 1920065)
Outline: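 Tox21 10K compounds, 15 concentrations each in triplicate, pin-transferred in DMSO onto dye-loaded cells; kinetic read at 480/540 nm for 3 min, 1 s intervals.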

[4] = p53 small molecule agonists, cell-based qHTS assay with human liver microsomes (AID 1963577);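 also: p53 response element beta-lactamase reporter cells with liver microsomes plus NADPH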
Outline: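 Metabolically competent format: test substances, human liver microsomes and NADPH (both 0.5 mg/mL final) incubated with p53RE-bla cells 16 h at 37 C. Beta-lactamase reporter signal then quantified by fluorescence.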

[5] = p53 small molecule agonists, cell-based qHTS assay with rat liver microsomes (AID 1963578)
Outline: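 Each plate received p53RE-bla cells, then compound, then rat liver microsomes and NADPH (both 0.5 mg/mL final). Plates were held 16 h at 37 C, and beta-lactamase activity was detected with LiveBLAzer over 2 h.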

[6] = p53 small molecule agonists, cell-based qHTS assay with human liver microsomes: qHTS cell viability counter screen (AID 1963579); also: nearly all actives have a fitted effect of over 45% in size; also: potency is read from the fitted curve at half-maximal effect
Outline: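 Tox21 library compounds, delivered from DMSO stocks, were tested on p53RE-bla cells together with 0.5 mg/mL human liver microsomes and 0.5 mg/mL NADPH (final) over 16 h at 37 C; CellTiter-Glo luminescence served as the cytotoxicity measure.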

[7] = p53 small molecule agonists, cell-based qHTS assay with rat liver microsomes: qHTS cell viability counter screen (AID 1963580); also: nearly all actives have a fitted effect of over 45% in size
Outline: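 Cytotoxicity counter screen: intracellular ATP measured by CellTiter-Glo luminescence in the same wells as the beta-lactamase reporter read, on HCT-116 p53RE-bla cells exposed 16 h at 37 C to compounds with rat liver microsomes and NADPH, each 0.5 mg/mL final.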

[8] = p53 small molecule agonists, cell-based qHTS assay: qHTS cell viability counter screen (AID 1963581); also: nearly all actives have a fitted effect of over 45% in size; also: potency is read from the fitted curve at half-maximal effect
Outline: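 ATP content measured by luminescence in HCT-116 p53RE-bla cells treated 16 h at 37 C, same wells as the reporter screen.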

[9] = p53 small molecule agonists, cell-based qHTS assay (AID 1963582; active = well fitted activation curve with a large enough effect in the signal ratio in the repeat runs, not every such curve was filed as active; the % refers to the signal ratio)
Outline: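 16 h compound exposure (37 C) of p53 response element–bla cells, preceded by 5 h recovery at 37 C/5% CO2; read-out via LiveBLAzer B/G FRET substrate, 2 h RT, fluorescence intensity.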

[10] = cAMP Responsive Elements (CRE) small molecule agonists, cell-based qHTS assay (AID 1963590); also: potency is read from the fitted curve at half-maximal effect
Outline: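 HEK 293T cells stably bearing CRE-bla were plated at 2,000 cells per well and rested 18 h. Compounds, positive controls or DMSO were added for 3 h at 37 C. LiveBLAzer B/G substrate was then loaded for 2 h at room temperature.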

[11] = molecular target: Beta-2 adrenergic receptor (Homo sapiens) (UniProt P07550); experiment: Adrenergic beta2 receptor (ADRB2) small molecule antagonists, cell-based qHTS assay (AID 1963592); also: series mostly up to about 92 µM; nearly all actives have a fitted effect of over 50% in size
Outline: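 Assay format: CHO-ADRB2 cells, 18-20hr seeding at 37C/5% CO2, then compound plus 1nM isoproterenol agonist mix for 0.5hr RT. Homogeneous time-resolved fluorescence cAMP detection after 1hr, expressed as 665/615 nm ratio.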

[12] = molecular target: D(2) dopamine receptor (Homo sapiens) (UniProt P14416); experiment: Dopamine D2 receptor (DRD2) small molecule agonists, cell-based qHTS assay (AID 1963594); also: nearly all actives have a fitted effect of over 35% in size
Outline: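 HEK293 cells stably expressing human DRD2, pre-treated with PDE inhibitor Ro20-1724 (0.1 mM final) and compound 10 min at room temperature, then stimulated with NKH477 (200nM […]) for 30 min. cAMP read by HTRF (665/620 nm).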

[13] = molecular target: D(2) dopamine receptor (Homo sapiens) (UniProt P14416); experiment: Dopamine D2 receptor (DRD2) small molecule antagonists, cell-based qHTS assay (AID 1963595; active = well fitted inhibition curve with a large enough effect in the signal ratio in the repeat runs, with a control signal flat; the % refers to the signal ratio; also: potency is read from the fitted curve at half-maximal effect)
Outline: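 In this cell-based antagonist screen, compounds act for 10 min at room temperature before a 30 min challenge with 12 nM quinpirole and 200 nM NKH477. cAMP is quantified by HTRF competition in DRD2-HEK293 cells containing 0.1 mM Ro20-1724.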

[14] = molecular target: KiSS-1 receptor (Homo sapiens) (UniProt Q969F8); experiment: Human kisspeptin (KISS1R) small molecule agonists, calcium flux assay in KISS1R-HEK293 cells (AID 1920064; active = well fitted curve in the direction sought with a large enough effect in the repeat runs; an effect the other way counts as inactive or inconclusive)
Outline: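 Cell line: HEK293, stable human KISS1R. Dye loading 1 h at 37 C after 18 h culture. Read: kinetic fluorescence, 480/540 nm, 3 min at 1 s intervals.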

[15] = molecular target: 5-hydroxytryptamine receptor 2A (Homo sapiens) (UniProt P28223); experiment: 5-hydroxytryptamine receptor 2A (HTR2A) small molecule agonists, cell-based qHTS assay (AID 1963587); also: nearly all actives have a fitted effect of over 30% in size; also: potency is read from the fitted curve at half-maximal effect
Outline: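 CHO cells stably expressing human HTR2A, plated 18 h, loaded with calcium dye 1 h at 37 C. Agonist mode: compounds added and intracellular calcium fluorescence recorded kinetically for 2 min at 1 sec intervals.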

[16] = molecular target: Muscarinic acetylcholine receptor M1 (Homo sapiens) (UniProt P11229); experiment: Cholinergic receptor muscarinic 1 (CHRM1) small molecule antagonists, cell-based qHTS assay (AID 1963588); also: nearly all actives have a fitted effect of over 40% in size; also: potency is read from the fitted curve at half-maximal effect
Outline: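 Compounds were tested at 15 concentrations in three independent runs. Dye-loaded CHRM1-CHO cells were exposed 5 min at room temperature before stimulation by acetylcholine added at 50nM. Intracellular calcium was read kinetically on FDSS for 3 min.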

[17] = molecular target: Muscarinic acetylcholine receptor M1 (Homo sapiens) (UniProt P11229); experiment: Cholinergic receptor muscarinic 1 (CHRM1) small molecule agonists, cell-based qHTS assay (AID 1963589); also: nearly all actives have a fitted effect of over 35% in size
Outline: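 Homogeneous fluorescence calcium flux, agonist mode. Human M1-expressing CHO cells; compound dosed at 15 concentrations, three independent runs; signal sampled every 1 sec.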

[18] = cAMP Responsive Elements (CRE) small molecule antagonists, cell-based qHTS assay (AID 1963591; active = well fitted inhibition curve with a large enough effect in the signal ratio in the repeat runs, not every such curve was filed as active; the % refers to the signal ratio)
Outline: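 First, CRE-bla HEK293T cells settled 18 h at 37 C. Next, compound and 0.25 uM final NKH477 were applied for 3 h. Last, LiveBLAzer B/G substrate was loaded for 2 h at room temperature.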

[19] = molecular target: Beta-2 adrenergic receptor (Homo sapiens) (UniProt P07550); experiment: Adrenergic beta2 receptor (ADRB2) small molecule agonists, cell-based qHTS assay (AID 1963593); also: potency is read from the fitted curve at half-maximal effect;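 as to activation: CHO cells stably overexpressing human ADRB2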
Outline: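 CHO cells stably over-expressing ADRB2 were plated overnight at 37C, then dosed with compounds plus a stimulation mix containing 100uM IBMX and 25uM Ro-20-1724 for 0.5hr at room temperature. cAMP was measured by HTRF competition, 1hr.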

[20] = molecular target: 5-hydroxytryptamine receptor 2A (Homo sapiens) (UniProt P28223); experiment: 5-hydroxytryptamine receptor 2A (HTR2A) small molecule antagonists, cell-based qHTS assay (AID 1963586); also: nearly all actives have a fitted effect of over 45% in size; also: potency is read from the fitted curve at half-maximal effect
Outline: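 CHO cells stably expressing human HTR2A were plated for 18 h at 37 C, then loaded with calcium dye for 1 h. Compounds were preincubated 5 min at room temperature before DOI (4 nM solution) was added. Kinetic fluorescence was read for 3 min.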

Sequence of Muscarinic acetylcholine receptor M1 (Homo sapiens) (P11229 whole entry, looked up): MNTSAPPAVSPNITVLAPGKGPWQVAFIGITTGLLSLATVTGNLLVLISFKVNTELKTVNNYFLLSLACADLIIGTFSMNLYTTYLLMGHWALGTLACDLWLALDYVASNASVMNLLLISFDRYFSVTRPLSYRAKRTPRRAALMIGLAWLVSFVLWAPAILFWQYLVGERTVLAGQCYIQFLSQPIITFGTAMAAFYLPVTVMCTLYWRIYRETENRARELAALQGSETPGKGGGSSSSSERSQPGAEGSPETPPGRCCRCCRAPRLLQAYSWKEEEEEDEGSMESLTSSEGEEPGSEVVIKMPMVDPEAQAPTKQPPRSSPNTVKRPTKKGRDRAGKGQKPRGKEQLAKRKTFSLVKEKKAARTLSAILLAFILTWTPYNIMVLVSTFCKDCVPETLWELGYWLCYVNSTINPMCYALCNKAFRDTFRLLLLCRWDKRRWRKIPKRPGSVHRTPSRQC
Sequence of D(2) dopamine receptor (Homo sapiens) (P14416 whole entry, looked up): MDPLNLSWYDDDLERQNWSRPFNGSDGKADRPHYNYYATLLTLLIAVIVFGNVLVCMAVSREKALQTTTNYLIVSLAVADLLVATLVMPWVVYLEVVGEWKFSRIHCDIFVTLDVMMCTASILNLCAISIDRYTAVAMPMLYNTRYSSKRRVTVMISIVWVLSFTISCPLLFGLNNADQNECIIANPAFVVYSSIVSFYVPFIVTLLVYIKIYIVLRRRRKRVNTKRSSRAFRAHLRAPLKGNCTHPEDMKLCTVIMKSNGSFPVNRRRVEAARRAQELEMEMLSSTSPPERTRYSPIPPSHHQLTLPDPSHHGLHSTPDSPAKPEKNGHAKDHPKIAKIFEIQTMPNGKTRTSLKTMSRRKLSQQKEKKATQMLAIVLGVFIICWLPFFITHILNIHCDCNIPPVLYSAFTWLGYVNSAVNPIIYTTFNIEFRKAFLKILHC
Sequence of KiSS-1 receptor (Homo sapiens) (Q969F8 whole entry, looked up): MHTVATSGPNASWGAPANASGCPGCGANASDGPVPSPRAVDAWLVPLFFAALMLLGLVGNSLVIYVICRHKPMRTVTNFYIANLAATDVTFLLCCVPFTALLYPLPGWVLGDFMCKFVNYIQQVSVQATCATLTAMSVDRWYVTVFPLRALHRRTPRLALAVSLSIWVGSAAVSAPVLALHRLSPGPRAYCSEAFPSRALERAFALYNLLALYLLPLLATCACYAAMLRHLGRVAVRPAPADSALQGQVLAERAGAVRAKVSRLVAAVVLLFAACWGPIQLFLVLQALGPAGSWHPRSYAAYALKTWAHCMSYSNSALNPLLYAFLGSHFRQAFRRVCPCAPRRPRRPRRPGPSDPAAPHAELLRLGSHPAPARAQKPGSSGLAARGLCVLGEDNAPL
Sequence of 5-hydroxytryptamine receptor 2A (Homo sapiens) (P28223 whole entry, looked up): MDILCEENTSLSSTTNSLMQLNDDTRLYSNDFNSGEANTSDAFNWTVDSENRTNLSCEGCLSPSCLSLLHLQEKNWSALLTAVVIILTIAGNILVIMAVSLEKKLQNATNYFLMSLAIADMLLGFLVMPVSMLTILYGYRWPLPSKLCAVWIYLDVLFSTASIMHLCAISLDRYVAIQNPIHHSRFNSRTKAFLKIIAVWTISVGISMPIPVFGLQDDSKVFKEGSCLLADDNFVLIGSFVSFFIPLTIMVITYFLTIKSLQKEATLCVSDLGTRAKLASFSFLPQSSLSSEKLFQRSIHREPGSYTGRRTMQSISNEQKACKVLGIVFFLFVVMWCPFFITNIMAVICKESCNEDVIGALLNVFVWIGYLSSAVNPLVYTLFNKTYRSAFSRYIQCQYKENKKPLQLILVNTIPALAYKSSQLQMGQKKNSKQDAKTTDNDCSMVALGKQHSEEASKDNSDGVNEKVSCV
Sequence of Gonadotropin-releasing hormone receptor (Homo sapiens) (P30968 whole entry, looked up): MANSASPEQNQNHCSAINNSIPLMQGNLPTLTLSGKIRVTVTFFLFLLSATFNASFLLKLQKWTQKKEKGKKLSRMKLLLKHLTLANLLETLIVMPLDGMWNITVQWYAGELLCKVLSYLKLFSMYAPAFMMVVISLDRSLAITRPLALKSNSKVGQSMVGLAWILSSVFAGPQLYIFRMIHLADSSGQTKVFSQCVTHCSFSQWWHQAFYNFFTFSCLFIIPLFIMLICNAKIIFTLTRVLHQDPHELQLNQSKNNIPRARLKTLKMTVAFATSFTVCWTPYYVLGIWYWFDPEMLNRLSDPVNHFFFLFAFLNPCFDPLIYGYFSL
Sequence of Beta-2 adrenergic receptor (Homo sapiens) (P07550 whole entry, looked up): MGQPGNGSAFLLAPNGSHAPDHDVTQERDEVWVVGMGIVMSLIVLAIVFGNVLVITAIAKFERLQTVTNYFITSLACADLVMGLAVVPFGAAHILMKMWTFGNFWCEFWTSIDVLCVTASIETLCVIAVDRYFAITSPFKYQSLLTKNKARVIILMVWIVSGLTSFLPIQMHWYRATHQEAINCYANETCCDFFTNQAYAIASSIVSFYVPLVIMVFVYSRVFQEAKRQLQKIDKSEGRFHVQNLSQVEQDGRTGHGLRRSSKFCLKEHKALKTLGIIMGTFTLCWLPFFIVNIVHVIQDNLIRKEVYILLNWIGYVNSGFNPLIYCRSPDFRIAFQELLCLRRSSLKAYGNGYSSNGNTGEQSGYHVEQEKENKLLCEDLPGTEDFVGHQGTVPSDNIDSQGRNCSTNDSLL

Compound	Potency [1]	Potency [2]	Potency [3]	Potency [4]	Potency [5]	Potency [6]	Potency [7]	Potency [8]	Potency [9]	Potency [10]	Potency [11]	Potency [12]	Potency [13]	Potency [14]	Potency [15]	Potency [16]	Potency [17]	Potency [18]	Potency [19]	Potency [20]
CC1(C)O[C@@H]2C[C@H]3[C@@H]4C[C@H](F)C5=CC(=O)CC[C@]5(C)[C@H]4[C@@H](O)C[C@]3(C)[C@]2(C(=O)CO)O1	inactive	inactive	inactive	inactive	inactive	inactive	inactive	inactive	inactive	inactive	inactive	inactive	inactive							
NC1CCCCC1	inactive		inactive			inactive	inactive	inactive			inactive	inactive	inactive	inactive	1.96 µM (active) and inactive	inactive and 4.7 nM (active)	inactive	inactive	inactive	
CCCCCCCCCCCC[N+](C)(C)Cc1ccccc1	23.9 µM (active) and 29.7 µM (active) and 11.9 µM (active)		inactive			44.9 µM (active) and 49.7 µM (active) and 19.9 µM (active)	inactive				inactive	inactive	inactive and 59.2 µM (active) and 29.8 µM (active)	inactive	48 µM (active)	1.02 µM (active) and 650 nM (active)	inactive			1.3 µM (active) and inactive and 16.3 µM (active)
C=C[C@@]1(C)CC(=O)[C@]2(O)[C@@]3(C)[C@@H](O)CCC(C)(C)[C@@H]3[C@H](O)[C@H](OC(C)=O)[C@@]2(C)O1	inactive		inactive	inactive	inactive	inactive	inactive		inactive	243 nM (active) and 298 nM (active)			30.6 nM (active) and 944 nM (active)	inactive	inactive	inactive	inactive		0.119 µM (active)	inactive
CCCCCCCCCCCCc1ccccc1O	21.4 µM (active) and 24.3 µM (active)		inactive	inactive	inactive	18 µM (active) and 20.4 µM (active)	inactive	14.3 µM (active) and 18.2 µM (active)			inactive	inactive	inactive	inactive	inactive	inactive	inactive			inactive
COCC(=O)O	inactive	inactive	inactive	inactive	inactive	inactive	inactive	inactive	inactive	inactive	inactive	inactive	inactive	inactive	inactive	8.63 µM (active) and inactive	inactive	inactive	inactive	inactive
C[C@]12C=CC(=O)C=C1CC[C@@H]1[C@@H]2[C@@H](O)C[C@@]2(C)[C@H]1CC[C@]2(O)C(=O)CO	inactive			inactive	inactive	inactive	inactive	inactive		inactive			inactive	inactive				inactive	inactive	
C#CC1(O)CC[C@H]2[C@@H]3CCC4=CCCC[C@@H]4[C@H]3CC[C@@]21C (stereo partly drawn)	27.3 µM (active) and inactive		inactive	inactive	inactive	inactive	inactive	40.8 µM (active) and inactive	inactive		inactive	inactive	inactive	inactive	54.9 µM (active) and inactive	inactive	inactive	inactive	inactive	inactive
